The list is not random: actives were taken first. Their share in the collection is about 9%.
HP1b chromo inh: HP1-beta chromodomain-methylated histone interaction inhibition. P83916. AlphaScreen HP1-beta / biotin-H3K9me3 peptide binding. Potency, µM (titrated, usually from 114 µM), for the others: at the highest dose activity change, negative = inhibition, most hits filed as inhibitors. 390,000 tested, 0.56% active. AID 540317; further: nearly all actives have a fitted effect of over 70% in size
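HP1-beta protein (50 nM final) preincubated 30 min at room temperature with biotinylated H3(1-18)K9me3 peptide (50 nM) in PBS pH 7.4, 0.01% Tween-20, then compound added for 30 min. AlphaScreen streptavidin donor/nickel chelate acceptor beads (10 ug/mL final), 30 min dark, luminescence read.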
G9a inh: blocks human histone lysine methyltransferase G9a; Q96KQ7; G9a H3K9 monomethylation, AlphaScreen, 2 h; Potency, µM (highest dose often 102 µM), without a hit: top-dose activity, negative = inhibition, actives largely listed as inhibitors; 350,000 tested, 8.8% active; AID 504332; further: on the % scale 0 is the no-effect control and ±100 the full control effect; nearly all actives have a fitted effect of over 75% in size
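Readings reflect AlphaScreen signal from monomethyl-H3K9 antibody detection. HMT at 20 nM; substrate b-H3K9 500 nM; cofactor SAM 20 uM; 2 h RT reaction; compounds tested as titrations in qHTS with 15 min preincubation.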
JMJD2A Tudor: JMJD2A Tudor domain (human) inhibition; 390,000 tested, 4.4% active; Potency, µM (series often up to 114 µM), for inactives: at the top dose activity change, negative = inhibition, usual class: inhibitors; O75164; AID 504339; AlphaScreen JMJD2A-Tudor / H3K4me3 peptide binding; further: on the % scale 0 is the no-effect control and ±100 the full control effect; nearly all actives have a fitted effect of over 50% in size
PLK1 PBD inh: PLK1 (human) polo-box domain binding inhibition. P53350. Plk1 PBD binding of FITC phosphopeptide, fluorescence polarization. Potency, µM, without a hit: max response, negative = inhibition, actives largely listed as inhibitors. 360,000 tested, 2.8% active. AID 720504; further: series mostly up to about 57 µM; on the % scale 0 is the no-effect control and ±100 the full control effect; nearly all actives have a fitted effect of over 65% in size
12-LOX inh: ALOX12 (human) lipoxygenase inhibition | P18054 | purified 12hLO, xylenol orange hydroperoxide absorbance | Potency, µM (highest dose often 108 µM), for inactives: top-dose activity change, negative = inhibition, actives largely listed as inhibitors | 580,000 tested, 1.1% active | AID 1671190; further: on the % scale 0 is the no-effect control and ±100 the full control effect
Target sequence (P18054 whole entry, looked up): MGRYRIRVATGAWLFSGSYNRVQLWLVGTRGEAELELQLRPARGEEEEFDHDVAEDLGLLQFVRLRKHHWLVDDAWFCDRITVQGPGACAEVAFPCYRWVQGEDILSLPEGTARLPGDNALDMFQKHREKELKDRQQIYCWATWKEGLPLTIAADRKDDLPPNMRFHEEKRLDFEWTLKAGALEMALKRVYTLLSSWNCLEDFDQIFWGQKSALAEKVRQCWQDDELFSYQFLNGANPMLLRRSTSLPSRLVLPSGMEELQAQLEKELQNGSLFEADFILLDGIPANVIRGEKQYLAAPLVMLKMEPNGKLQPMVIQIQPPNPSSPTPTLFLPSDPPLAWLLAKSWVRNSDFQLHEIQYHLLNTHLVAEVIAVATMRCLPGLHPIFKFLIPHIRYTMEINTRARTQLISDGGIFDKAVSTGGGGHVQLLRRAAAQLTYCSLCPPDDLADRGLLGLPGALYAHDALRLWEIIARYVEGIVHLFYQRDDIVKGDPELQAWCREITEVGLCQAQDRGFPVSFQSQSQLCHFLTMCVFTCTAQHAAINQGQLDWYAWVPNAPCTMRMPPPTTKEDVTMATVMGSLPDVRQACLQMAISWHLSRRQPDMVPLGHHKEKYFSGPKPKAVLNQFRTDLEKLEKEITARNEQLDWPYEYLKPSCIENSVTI
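Purified human 12hLO at 150 nM in 25 mM Hepes, 0.01% Triton X-100, pH 7.0, preincubated 15 min at room temperature with compound. Reaction started with 40 uM arachidonic acid, 30 min at room temperature. Hydroperoxide measured by Fe-xylenol orange, 573/405 nm absorbance ratio.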
BAZ2B block: BAZ2B (human) inhibition | Q9UIF8 | AlphaScreen BAZ2B-H3K14Ac peptide displacement | Potency, µM (doses to about 114 µM), without a hit: top-dose activity change, negative = inhibition, usual class: inhibitors | 360,000 tested, 4.4% active | AID 504333; further: on the % scale 0 is the no-effect control and ±100 the full control effect; nearly all actives have a fitted effect of over 60% in size
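AlphaScreen displacement: compounds (up to 110uM) incubated 30 min at room temperature with a preformed 50 nM BAZ2B/50 nM biotinylated H3K14Ac peptide complex in PBS pH 7.4 with Tween-20. Donor and acceptor beads at 10 ug/mL final added, 20 min light-protected before reading.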
Starred values were filed as active, the others as inactive; [ ] = another dose, or the depositor's remark. The call rests on the fitted dose curve; in most records, active means well fitted curve in the direction sought with a large enough effect; inconclusive means small, poorly fitted or top-dose-only effect, or another doubt; inactive means no such curve, though single readings can be large; an effect the other way counts as inactive or inconclusive. Potency means the concentration at half of the fitted maximal effect.

CN1Cc2cccc3c2C(Cc2ccccc2S3)C1 (configuration not stated) was read as HP1b chromo inh 22%, G9a inh inconclusive, JMJD2A Tudor 10µM*, PLK1 PBD inh 7%, 12-LOX inh -26% and BAZ2B block -8%.
`C#CCNC(=O)C[C@@H]1C[C@@]2(C(=O)OCC)CCC=C2N(Cc2ccc3c(c2)OCO3)C1=O` gave PLK1 PBD inh -5% and 12-LOX inh inconclusive.
`Cc1ccc(S(=O)(=O)N(CC(=O)NCc2ccncc2)C2CCCCC2)cc1` gave HP1b chromo inh inconclusive, G9a inh -14%[59 µM], JMJD2A Tudor inconclusive, PLK1 PBD inh 2.7µM*, 12-LOX inh 0% and BAZ2B block 6%.
For CO/N=C/C(C#N)=C/c1cc(C(=O)c2ccc(F)cc2)cn1C the results were HP1b chromo inh -5%, G9a inh -6%, JMJD2A Tudor -20%, PLK1 PBD inh -11%, 12-LOX inh 3% and BAZ2B block -3%.
Fc1cccc(CN2CCC(Cc3ccccc3)CC2)c1 was read as HP1b chromo inh inconclusive, G9a inh 28µM*, JMJD2A Tudor 56µM*, PLK1 PBD inh 1%, 12-LOX inh inconclusive and BAZ2B block 79µM*.
`O=c1c2c3c(sc2n(CCN2CCOCC2)c(=O)n1Cc1ccco1)CCCCC3` gave HP1b chromo inh -20%, G9a inh -32%, JMJD2A Tudor 89µM*, PLK1 PBD inh -4%, 12-LOX inh -8% and BAZ2B block 4%.
For COc1ccc2[nH]c3c(c2c1)CCN1C(=O)C(CC(=O)NCc2ccc(OC)c(OC)c2)C[C@H](C(=O)N2CCCCC2)[C@@]31CCc1ccccc1 (some centres not stated) the results were HP1b chromo inh -7%, JMJD2A Tudor inconclusive, PLK1 PBD inh 21µM* and 12-LOX inh inconclusive.
C/C(=N\NC(=O)CSCc1ccccc1Cl)c1cc(O)ccc1O was read as HP1b chromo inh inconclusive, JMJD2A Tudor inconclusive, PLK1 PBD inh -2%, 12-LOX inh -29% and BAZ2B block 40µM*.
`N#CC(c1cccc(Cl)c1)c1ccc2c(C(F)(F)F)cc(C(F)(F)F)nc2n1` (configuration not stated) gave HP1b chromo inh 10µM*, G9a inh 14µM*, JMJD2A Tudor 28µM*, PLK1 PBD inh -16%, 12-LOX inh 6% and BAZ2B block 10µM*.
Screening COc1ccccc1N(CC(=O)NCc1ccco1)S(=O)(=O)c1ccc(C)cc1 returned HP1b chromo inh 45µM*, G9a inh 32µM*, JMJD2A Tudor 35µM*, PLK1 PBD inh 27µM*, 12-LOX inh 4% and BAZ2B block 45µM*.
O=C(/C=C/c1ccco1)Oc1cccc2cccnc12 was read as HP1b chromo inh 7%, JMJD2A Tudor inconclusive, PLK1 PBD inh 5%, 12-LOX inh -42% and BAZ2B block 45µM*.
Cc1nn(-c2ccccc2)c(N)c1Sc1ccc([N+](=O)[O-])cc1 was read as HP1b chromo inh inconclusive, G9a inh 10µM*, JMJD2A Tudor inconclusive, PLK1 PBD inh 12µM*, 12-LOX inh inconclusive and BAZ2B block -13%.
For CC(C)(C)CC(=O)N1CC[C@H]2CC(=O)N(c3ccccc3)CC[C@H]2C1 the results were 12-LOX inh 10%[176 µM].
Cc1cc(NC(=O)CSc2nnc(-c3ccccc3)n2Cc2ccco2)no1 was read as HP1b chromo inh 40%, G9a inh 8%[59 µM], JMJD2A Tudor -6%, PLK1 PBD inh 0%, 12-LOX inh 4% and BAZ2B block 14%.
For COc1ccc(C(=O)NC(=S)Nc2ccc(N3CCN(C(C)=O)CC3)cc2)cc1[N+](=O)[O-] the results were HP1b chromo inh -35%, JMJD2A Tudor -31%, PLK1 PBD inh -11%, 12-LOX inh 75% and BAZ2B block inconclusive.
`COc1ccc(N2CCN(CC(=O)NCc3ccc(Cl)cc3)CC2)cc1` gave HP1b chromo inh -17%, JMJD2A Tudor inconclusive, PLK1 PBD inh 15µM*, 12-LOX inh inconclusive and BAZ2B block inconclusive.
For Cc1cccc(N2C(=O)CCC2=O)c1 the results were HP1b chromo inh 41%, G9a inh 15%[59 µM], JMJD2A Tudor 18%[57.1 µM], PLK1 PBD inh -8%, 12-LOX inh 0% and BAZ2B block -2%.
`Cc1ccccc1CNC(=O)c1ccc2ccccc2n1` gave HP1b chromo inh 112%, G9a inh 81%, JMJD2A Tudor 67%, PLK1 PBD inh -6%, 12-LOX inh 8% and BAZ2B block 34%.
`Cc1cc(C)c(S(=O)(=O)n2ccc(-c3ccc(OCCN(C)c4ccccn4)cc3)n2)c(C)c1` gave HP1b chromo inh 21%, G9a inh 73%[59 µM], JMJD2A Tudor -23%[57.1 µM], PLK1 PBD inh -4%, 12-LOX inh -12% and BAZ2B block -1%.
Screening CCOC(=O)C1CCCN(CC(=O)Nc2c(F)c(F)c(F)c(F)c2F)C1 (configuration not stated) returned HP1b chromo inh 6%, G9a inh -9%[59 µM], JMJD2A Tudor 0%, PLK1 PBD inh -8% and 12-LOX inh 49%.
`O=C(Nc1nnc(-c2ccco2)o1)c1ccc2ccccc2c1` gave HP1b chromo inh 48%, G9a inh -4%[59 µM], JMJD2A Tudor -15%[57.1 µM], PLK1 PBD inh inconclusive, 12-LOX inh 12% and BAZ2B block 8%.
Screening Cc1ccc2c(c1)N(C)/C(=C/c1cccc[n+]1CCO)S2 returned HP1b chromo inh 16%, G9a inh 32µM*, JMJD2A Tudor inconclusive, PLK1 PBD inh -3%, 12-LOX inh -57% and BAZ2B block -1%.
Screening CC(C)c1ccc(NCCC(=O)c2cccs2)cc1 returned HP1b chromo inh -17%, G9a inh inconclusive, JMJD2A Tudor inconclusive, PLK1 PBD inh -18%, 12-LOX inh 18% and BAZ2B block inconclusive.
COCCCN(CC(=O)Nc1ccc(N2CCOCC2)cc1)S(=O)(=O)c1ccc(Cl)cc1 was read as HP1b chromo inh inconclusive, G9a inh inconclusive, JMJD2A Tudor 79µM*, PLK1 PBD inh inconclusive and 12-LOX inh -25%.
`CCCC(=O)NC(=S)Nc1ccc(NC(=O)c2cccs2)cc1` gave HP1b chromo inh 44%, G9a inh 11µM*, JMJD2A Tudor -7%, PLK1 PBD inh -7%, 12-LOX inh 0% and BAZ2B block 3%.
`O=C(CSc1nc(-c2ccccc2)nc2c1Cc1ccccc1O2)Nc1ccc(C(=O)O)cc1` gave HP1b chromo inh 32µM*, G9a inh -4%, JMJD2A Tudor 10µM*, PLK1 PBD inh 21µM*, 12-LOX inh -5% and BAZ2B block 13µM*.
Screening Cc1cccc(C(=O)NNC(=O)CN2C(=O)c3ccccc3C2=O)c1 returned HP1b chromo inh 17%, G9a inh 10%, JMJD2A Tudor -5%, PLK1 PBD inh -3%, 12-LOX inh -7% and BAZ2B block -5%.
Screening CC(C)C[C@@H](CN)NC(=O)c1nc[nH]c1C(=O)N[C@@H](Cc1ccccc1)C(=O)CNC[C@H](C)NC(=O)c1nc[nH]c1C(=O)N[C@@H](CC(=O)O)C(=O)O returned HP1b chromo inh 63%, JMJD2A Tudor inconclusive, PLK1 PBD inh -8% and 12-LOX inh 19%.

High-throughput results (PubChem)
